# PREPL inh – human PREPL enzyme inhibition; inhibition, % at 5.96 µM; Q4J6C6; recombinant PREPL, fluorescence polarization activity-based probe; actives 0.68% (n = 320,000); in the data active means inhibition above about 43%;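 further: 0% = enzyme with DMSO and 100% = wells lacking enzyme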
# AI-2 QS mod – Vibrio harveyi AI-2 quorum sensing modulation; Vibrio harveyi JMH597 AI-2 luminescence/OD600 ratio, 9 h; stronger effect = lower value; strain lacks LuxN and CqsS sensors; 0 = neutral-control median; activity change, % at 7.5 µM; actives 0.4% (n = 300,000); AID 2094; in the data active means activity change below about -75%, passing the limit was not always enough; inconclusive means no clear call, values can overlap the other calls;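 further: luminescence divided by OD600 gain over 9 h not by final OD600 alone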
# ALR inh – human ALR oxidase inhibition via reduced H2O2; purified ALR, DTT oxidation, H2O2 HRP-luminol luminescence; actives 3.8% (n = 290,000); P55789; inhibition, % (concentration not given with the values);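 active means mean replicate inhibition above about 79%, with every replicate also reaching it, limit read from the data; inconclusive means only one of the two criteria met; inactive means mean below limit and not every replicate reaching it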
# Target sequence (P55789 whole entry, looked up): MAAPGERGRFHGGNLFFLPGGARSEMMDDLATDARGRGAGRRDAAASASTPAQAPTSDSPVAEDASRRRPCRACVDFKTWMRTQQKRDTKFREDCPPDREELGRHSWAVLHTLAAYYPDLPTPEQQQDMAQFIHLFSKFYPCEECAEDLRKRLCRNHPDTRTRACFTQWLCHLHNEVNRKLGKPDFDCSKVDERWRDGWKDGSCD
# CHT block – inhibits the human high affinity choline transporter. Q9GZV3. CHT-expressing cells, membrane potential dye, choline response; stronger effect = lower value. B-score at 10 µM. actives 0.86% (n = 310,000);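 active means B-score over 3 SD under the library average, and starting fluorescence ratio not unusually high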;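 further: choline stimulus applied at its EC90 after an EC20 pre-addition; B-score computed on integrated fluorescence ratio after choline addition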
# CHT allo act – human CHT allosteric activation | CHT-expressing cells, membrane potential dye, choline EC20; stronger effect = higher value; LV-AA mutant CHT in HEK293 cells | actives 0.49% (n = 310,000) | B-score at 10 µM | Q9GZV3;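 active means initial fluorescence not abnormally high and integrated response B-score, plate-corrected, over 3 SD above library mean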
# CHT inh conf – human CHT inhibition, confirmatory screen. AID 493221. CHT activity remaining % of control (stronger effect = lower value), % at 10 µM. shares compounds with CHT block. CHT-expressing cells, choline membrane potential dye; LV-to-AA substituted CHT, HEK293 cells. actives 70% (n = 2,400);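 active means choline transporter activity left, mean of duplicates at 10 µM, below buffer-only control mean minus 3 SD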;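 further: depolarization triggered by choline at its EC90 following an EC20 pre-addition; 0% = hemicholinium-3 full block and 100% = buffer-only control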
# HEK293 MPD ctr – CHT inhibitor counter-screen hit in parental HEK293 cells; membrane potential ratio readout (active if shifted either direction beyond buffer ±3SD; no single direction) at 10 µM; AID 493222; actives 4% (n = 2,400); shares compounds with CHT block; membrane potential dye, choline response; active = decrease or increase beyond buffer ±3SD;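 further: parental cells lack the transporter so any hit is non-specific; ratio is peak minus trough fluorescence over baseline after EC90 choline challenge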
# CHT activ conf – human CHT activation, confirmatory screen. shares compounds with CHT allo act. CHT-expressing cells, membrane potential dye fluorescence (FDSS); % of choline EC20–EC90 response window; HEK293 expressing CHT LV-AA mutant; choline added at its EC20. activation, % at 10 µM. actives 91% (n = 2,500). AID 504833;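 active means primary screen active, with duplicate mean activation above negative control mean plus 3 SD, cut at about 11% in these data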
# HEK293 MP dye – counter-screen for CHT activators: effect in parental HEK293 cells; membrane potential dye fluorescence (FDSS); measured after EC20 choline addition; shares compounds with CHT allo act; ratio readout change at 10 µM, hits read low; actives 62% (n = 2,500);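 active means duplicate-averaged ratio beyond 3 SD from buffer wells, up or down, though filed actives are nearly all decreases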
# The depositor's hits bear a star; i = inactive; ? = inconclusive; . = no result shown; ! = not active in a repeat. This is a sample that favours compounds with a hit; in the whole collection about 5% have one here.
SMILES,PREPL inh,AI-2 QS mod,ALR inh,CHT block,CHT allo act,CHT inh conf,HEK293 MPD ctr,others
CC1=C(C/C(C)=C/c2ccccc2)/C(=C/CO)[C@@H]2OC(=O)O[C@]2(C)C12CC2,9,23,-2,i,i,.,.,
CC[n+]1c(/C=C/C=C/c2ccc(N(C)C)cc2)sc2ccccc21,9,?,.,i,i,.,.,
O=C1/C(=C\c2ccc([N+](=O)[O-])cc2)N2CCC1CC2,11,19,-2,i,i,.,.,
Brc1ccc2c(c1)C(OC1CN3CCC1CC3)c1ccccc1CS2 (stereo not drawn),11,21,2,-6.5*,i,34%*,i,
CC1=CC2/C=C(\C)CCC(O)C(O)/C=C/C(=O)C23C(=O)NC(CC(C)C)C3C1C (stereo not drawn),28,11,11,-6.5*,i,24%*,i,
C[n+]1ccc(-c2cc[n+](C)cc2)cc1,1,.,-29,i,11*,.,.,CHT activ conf=85*;HEK293 MP dye=-100*
Nc1c(C(=O)OC2CCCCC2)c2nc3ccccc3nc2n1CC1CCCO1 (stereo not drawn),8,39,-22,-8.6*,i,51%*,i,
CCOc1cc2c(cc1OCC)-n1cccc1C(c1cc(C)c(OC)cc1C)NC2 (stereo not drawn),14,-9,-3,-5*,i,i,i,
CCSc1cc(C2C(C#N)=C(N)Oc3n[nH]c(C)c32)c(C)o1 (stereo not drawn),3,17,.,i,i,.,.,
CC(C)OCCCNC(=O)c1c(N)n(CC2CCCO2)c2nc3ccccc3nc12 (stereo not drawn),15,2,30,-5.1*,i,i,i,
O=c1cccc2n1CC1CC2CN(Cc2cccc(Cl)c2Cl)C1 (stereo not drawn),9,-7,-1,-5.4*,i,65%*,i,
Cc1sc2ccccc2c1CC1=NCCN1,-28,.,-15,i,7.8*,.,.,CHT activ conf=46*;HEK293 MP dye=-50*
CCn1c(P(C)(=O)O)nc2cc(NC(=O)c3ccccc3F)ccc21,18,17,-42,-12*,i,i,i,
CCCC(=O)NC(Oc1ccccc1Cl)C(Cl)(Cl)Cl (stereo not drawn),13,-7,7,-5*,i,i,i,
COC(=O)C1=C(c2ccc3ccccc3c2)C[C@@H]2CC[C@H]1N2C(=O)NC1Cc2ccccc2C1,-17,.,-3,.,.,.,.,
O=C(Nc1ccccc1)c1cc([N+](=O)[O-])ccc1N1CCNCC1,1,77,-12,i,i,.,.,
CC(=O)OCC[N+](C)(C)C,-6,13,-5,-7.5*!,i,25%*,i,
c1ccc2c(CN3CCCCCCC3)c[nH]c2c1,31,-1,10,-11*,i,2.7%*,i,
COc1ccc(OCCSc2nnnn2C2CCCCC2)cc1,-1,35,3,-11*,i,i,i,
C[n+]1ccc(-c2ccccc2)c2ccccc21,9,-6,-24,i,8.6*,.,.,CHT activ conf=85*;HEK293 MP dye=-70*
CC(C)OC(=O)c1c(N)n(CC2CCCO2)c2nc3ccccc3nc12 (stereo not drawn),-4,40,15,i,i,.,.,
C[N+](C)(C)CCOC(=O)CBr,-1,.,-4,-8*,i,-8.4%*,i,
CCC(=NCCc1c[nH]c2ccccc12)c1c(O)n(C)c(=O)n(C)c1=O,14,22,27,-5.7*,i,i,i,
N#CC1=C(N)Oc2c(c(=O)sc3ccccc23)C1c1cccnc1 (stereo not drawn),11,3,4,i,i,.,.,
Clc1cc(I)cc(Cl)c1NC1=NCCN1,7,7,-26,-7*,i,6.0%*,i,
SMILES,PREPL inh,AI-2 QS mod,ALR inh,CHT block,CHT allo act,CHT inh conf,HEK293 MPD ctr,others
COC(=O)C1=C(c2cccc(OCc3ccccc3)c2)C[C@@H]2CC[C@H]1N2C(=O)NCc1ccc(N(C)C)cc1,38,.,2,.,.,.,.,
NC(N)=N/N=C/c1cn(-c2ccccc2)nc1-c1cccs1,24,-10,4,i,i,.,.,
COc1cccc(N2C(=O)NC(=O)/C(=C/c3ccc4c(c3)Cc3ccccc3-4)C2=O)c1,-12,28,-171,i,i,.,.,
O=C(Cc1ccccc1)OCC(=O)c1ccc(F)cc1,3,.,-2,.,.,.,.,
Cc1ccc(-c2cc(-c3ccccc3)cc(-c3ccccc3)[n+]2-c2ccccc2C(=O)O)cc1,21,-2,-31,i,i,.,.,
O=C1NC(=O)N(CCc2ccc(F)cc2)C(=O)/C1=C/c1cccs1,3,30,11,i,i,.,.,
COC(=O)C1=C(c2cc3ccccc3o2)C[C@@H]2CC[C@H]1N2C(=O)N1CCCC1,2,16,.,-6.2*,i,65%*,i,
CCN1CCN(CC(=O)c2c(C)n(Cc3ccccc3)c3ccc(OC)cc23)CC1,5,2,-4,i,i,.,.,
Oc1ccc(-[n+]2c(-c3ccccc3)cc(-c3ccccc3)cc2-c2ccccc2)cc1,37,15,-6,i,9.8*,.,.,CHT activ conf=80*;HEK293 MP dye=-26*
COc1ccc(NS(=O)(=O)c2ccc(OCC(=O)N3CCN(C)CC3)cc2)cc1Cl,6,17,2,i,i,.,.,
COC(=O)C1=C(c2cc3ccccc3s2)C[C@@H]2CC[C@H]1N2C(=O)NCc1ccco1,-22,16,.,i,i,.,.,
CN1CCN(c2nc(N(C)C)oc(=O)c2C#N)CC1,2,19,-9,i,i,.,.,CHT activ conf=54*;HEK293 MP dye=-47*
CCCCCCN1CCN(c2ccccc2Cl)CC1,11,-2,-3,i,i,.,.,
CC[n+]1c(/C=C/N(C)c2ccccc2)sc2ccc(Cl)cc21,-39,24,.,i,i,.,.,CHT activ conf=15*;HEK293 MP dye=-39*
CCCc1nc2ccc(Br)cc2c(=O)n1-c1ccc([N+](=O)[O-])c(C(F)(F)F)c1,4,27,-15,i,i,.,.,CHT activ conf=2;HEK293 MP dye=i

# Source: PubChem
